# Results reported in the supplement of paper PMC12669032.
# Where “and” joins values, the source holds several entries; their conditions need not be identical. Equal entries are not always repeated. A number with no mark means an inactive call.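 Rule for the calls: active = AUC reduced over 20% with Padj below 0.05 in at least 2 of 3 replicates; inactive = otherwise.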
# What was measured:
# Test in all cases: growth AUC relative to DMSO control (median of replicates) (fraction); higher = more growth (less inhibition), active = hit call of the paper
# Conditions in all cases: 20 µM; 24 h
# Coprococcus comes = tested on: Coprococcus comes
# Summary of the method: (§1)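 Area under the growth curve was normalised to the plate median of solvent-only wells, except on the industrial chemical plate, where row and column medians were used. Curves came from gut bacterial monocultures grown anaerobically at 37 °C in mGAM with 20 µM compound (1% DMSO), starting at OD600 0.05 and read at OD600 every hour for 24 h. The minimum OD of each curve was set to 0, and values are medians of three biological replicates grown on separate days.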
# Escherichia coli ED1a = tested on: Escherichia coli ED1a
# Summary of the method: as §1
# Escherichia coli IAI1 = tested on: Escherichia coli IAI1
# Summary of the method: as §1
# Eubacterium rectale = tested on: Eubacterium rectale
# Summary of the method: as §1
# [1] = tested on: Fusobacterium nucleatum subsp. animalis
# Summary of the method: as §1
# Lactobacillus gasseri = tested on: Lactobacillus gasseri
# Summary of the method: as §1
# Lactobacillus paracasei = tested on: Lactobacillus paracasei
# Summary of the method: as §1
# Odoribacter splanchnicus = tested on: Odoribacter splanchnicus
# Summary of the method: as §1
# [2] = tested on: Parabacteroides distasonis
# Summary of the method: as §1
# Parabacteroides merdae = tested on: Parabacteroides merdae
# Summary of the method: as §1
# Roseburia intestinalis = tested on: Roseburia intestinalis
# Summary of the method: as §1
# Streptococcus salivarius = tested on: Streptococcus salivarius
# Summary of the method: as §1
Compound,growth AUC (Coprococcus comes),growth AUC (Escherichia coli ED1a),growth AUC (Escherichia coli IAI1),growth AUC (Eubacterium rectale),growth AUC [1],growth AUC (Lactobacillus gasseri),growth AUC (Lactobacillus paracasei),growth AUC (Odoribacter splanchnicus),growth AUC [2],growth AUC (Parabacteroides merdae),growth AUC (Roseburia intestinalis),growth AUC (Streptococcus salivarius)
CC1(C)[C@H](/C=C(\Cl)C(F)(F)F)[C@@H]1C(=O)O[C@@H](C#N)c1cccc(Oc2ccccc2)c1,0.959,1,0.992,0.961,0.953,0.853,0.996,1,0.985,0.957,0.919,0.957
C[N+]1(C)CCCCC1.[Cl-],1.07,1.03,0.992,1.2,1.09,0.976,1.02,0.941,1,1.04,0.975,0.99
N#Cc1nn(-c2c(Cl)cc(C(F)(F)F)cc2Cl)c(N)c1C(F)(F)F,0.885,0.986,0.978,1.01,0.842,0.801,0.927,0.696,0.791 (active),0.834,0.698 (active),0.539 (active)
CCCCCCCC(=O)Oc1c(I)cc(C#N)cc1I,0.995,0.985,0.896,1.09,1.16,0.89,1.01,0.91,0.91,0.908,0.957,0.805
CCCOc1nn(C(=O)[N-]S(=O)(=O)c2ccccc2C(=O)OC)c(=O)n1C.[Na+],0.988,0.994,1.02,1.08,1.12,0.968,0.977,1.1,1.02,0.999,0.992,0.981
CN(C)C(CSS(=O)(=O)c1ccccc1)CSS(=O)(=O)c1ccccc1,1.03,0.97,1.01,1.53,0.932,0.85,0.95,0.98,0.95,0.992,1.02,0.973
OC(c1ccc(F)cc1)(c1cncnc1)c1ccccc1Cl (stereo not drawn),0.962,0.996,1.01,0.965,1.06,0.969,1.02,0.931,1,0.782 (active),0.975,0.996
COC(=O)/C=C(/C)OP(=O)(OC)OC,1.02 and 1.04,1.01 and 1.05,0.997 and 1.04,1.03 and 1.05,1.03 and 1.22,0.973 and 1.01,0.956 and 1.04,1.09 and 0.835,0.972 and 0.999,1 and 1.05,1.02 and 0.985,0.944 and 1
CC(C)(C)C(O)(CCc1ccc(Cl)cc1)Cn1cncn1 (stereo not drawn),1.02,1.01,0.991,0.879,1.05,1.04,0.968,0.973,0.903,0.962,1.1,1.01
CCOP(=S)(OCC)SCCSCC,1.03,1.01,1,0.971,1.09,1.02,1.1,1.02,0.991,1.01,1.02,1.01
CCC(C)(C)c1ccc(O)cc1,1.03,0.978,0.985,0.953,1,0.957,0.999,1.08,1.03,1.01,0.995,0.995
CC1(C)C(C=C(Cl)Cl)C1C(=O)OC(C#N)c1cccc(Oc2ccccc2)c1 (stereo not drawn),0.945,1.01,0.98,1.05,1.05,0.776,0.951,1.07,0.98,1.02,0.871,0.937
C#CCOS(=O)OC1CCCCC1Oc1ccc(C(C)(C)C)cc1 (mixture of isomers),1.02,1.03,0.968,1,1.05,0.928,0.987,0.946,0.964,0.933,0.956,1.03
CCOP(=S)(OCC)Oc1cnccn1,0.984,0.988,0.963,0.813,1.01,0.993,1.01,1.04,1,1.01,0.976,1
CS(=O)(=O)c1ccc(C(=O)C2C(=O)CCCC2=O)c(Cl)c1,0.974,1.01,1.03,0.916,1.05,1.09,1.03,1.04,1.04,1.01,1.04,0.994
CC(C)N(C(=O)SCC(Cl)=C(Cl)Cl)C(C)C,0.981,0.977,0.977,1.08,1.01,0.948,1,0.944,0.872,0.947,1.01,0.996
O=C(O)C(F)(F)C(F)(F)C(F)(F)C(F)(F)C(F)(F)C(F)(F)C(F)(F)F,1.02,1,0.998,1,1,1.01,0.966,0.979,0.934,1,1,1.01
CN(C)C(=O)Nc1cccc(C(F)(F)F)c1,0.965,1.01,0.986,1.01,1.05,1.05,0.985,1.07,0.961,1,0.979,0.991
CCOP(=S)(OCC)SCS(=O)(=O)C(C)(C)C,0.991,1.01,0.966,1.08,0.964,1.02,1.03,0.979,1.02,0.986,1.02,0.984
COP(=O)(NC(C)=O)SC (stereo not drawn),0.979,1.01,0.993,0.921,0.99,1.1,1.02,0.999,1.06,1.01,1.01,1.01
Nc1cc(Cl)cc(C(=O)O)c1Cl,0.992,1.01,1.04,1.01,0.994,1.13,1.03,1.09,1.01,0.977,1.04,1.02
CS(=O)(=O)c1cc(C(F)(F)F)ccc1C(=O)c1cnoc1C1CC1,1.02,1.01,1.01,1.04,0.93,1.04,0.826,1.1,1.05,1.02,1.03,1.01
BrCCBr,1.03,1.03,1.01,1.06,1.01,1.03,1,1.06,1.04,0.99,1.06,1.01
CCN(CC)c1c([N+](=O)[O-])cc(C(F)(F)F)c(N)c1[N+](=O)[O-],0.982,1.05,1.02,0.977,1.06,1.04,1.06,0.955,0.897,0.928,0.984,1.03
